This is a sample that favours compounds with a hit; in the whole collection about 0.93% have one here.
CIT2 TOR yeast: modulators of TOR pathway CIT2-GFP in S. cerevisiae; 320,000 tested, 0.065% active; AID 2029; S. cerevisiae CIT2-GFP strain, flow cytometry, 3 h; 100 means same as DMSO wells; GFP response vs DMSO, % at 10 µM;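 active = GFP response relative to DMSO above a set limit, near the screen mean plus 3 SD, cut at about 150% in these data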;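 also: ratio of well median GFP fluorescence to mean of DMSO wells on the plate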
AGP1 TOR yeast: alters AGP1-GFP fluorescence in TOR pathway yeast screen; S. cerevisiae AGP1-GFP multiplex flow cytometry, 3 h; GFP as percent of DMSO wells; GFP response vs DMSO, % at 10 µM; 320,000 tested, 0.02% active; AID 2066;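 active = GFP response relative to DMSO above a set limit, near screen average plus 3 SD, cut at about 150% in these data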;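 also: median GFP channel fluorescence of the gated AGP1 strain per well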
RPL19A TOR yeast: modulators of TOR pathway RPL19A-GFP in S. cerevisiae | S. cerevisiae RPL19A-GFP strain, flow cytometry, 3 h; stronger effect = lower value | percent response vs DMSO, % at 10 µM | 330,000 tested, 0.3% active | AID 2025;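 active = percent response vs DMSO below 50%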;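 also: median channel GFP fluorescence of the barcoded RPL19A-GFP strain; ratio of sample median GFP to plate DMSO average so 100% = DMSO; lower means less RPL19A-GFP as with rapamycin TOR inhibition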
MEP2-GFP yeast: yeast TOR pathway MEP2-GFP modulation | 330,000 tested, 0.51% active | GFP response vs DMSO, % at 10 µM | S. cerevisiae MEP2-GFP strain, flow cytometry GFP, 3 h; 100% = DMSO control level | AID 2016;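 active = GFP response versus DMSO above a set limit, roughly screen mean plus 3 SD, cut at about 180% in these data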;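 also: median GFP fluorescence of the barcode-gated MEP2-GFP cells per well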
LAP4 TOR yeast: alters LAP4-GFP fluorescence in TOR pathway yeast screen; S. cerevisiae LAP4-GFP multiplex, flow cytometry GFP, 3 h; median GFP as percent of DMSO wells; 320,000 tested, 0.34% active; GFP response vs DMSO, % at 10 µM;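 active = GFP response vs DMSO above a set limit, about the screen mean plus 3 SD, cut at about 150% in these data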
LAP4 cherry2: second confirmation of modulators of TOR reporter LAP4-GFP in yeast; AID 2621; GFP response vs DMSO, % at 10 µM; shares compounds with LAP4 TOR yeast; 590 tested, 20% active; S. cerevisiae LAP4-GFP strain, flow cytometry GFP, 3 h;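 active = GFP signal as percent of the solvent control above about 150%, meaning raised reporter expression, limit read from the data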;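 also: ratio of well median GFP fluorescence to plate DMSO mean so 100% = DMSO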
MEP2-GFP pick2: reconfirmed MEP2-GFP TOR pathway modulator in yeast. S. cerevisiae MEP2-GFP strain, flow cytometry GFP, 3 h. AID 2622. shares compounds with LAP4 TOR yeast. GFP response vs DMSO, % at 10 µM. 590 tested, 10% active;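 active = GFP signal above 150% of the solvent control wells, that is a rise of more than half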;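 also: median channel GFP fluorescence of all gated yeast cells per well; ratio of median GFP to plate DMSO average so 100% = DMSO level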
RPL19A GFP CP2: reconfirmed modulator of RPL19A-GFP TOR reporter in yeast. shares compounds with LAP4 TOR yeast. S. cerevisiae RPL19A-GFP strain, flow cytometry GFP, 3 h; stronger effect = lower value; 100% means same as DMSO wells. GFP response vs DMSO, % at 10 µM. 590 tested, 3% active;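 active = under 65% GFP response relative to DMSO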;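 also: median GFP channel fluorescence per well over the all cells gate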
CIT2 GFP CP2: yeast CIT2-GFP TOR reporter modulation, second cherry pick. shares compounds with LAP4 TOR yeast. AID 2624. S. cerevisiae CIT2-GFP strain, flow cytometry GFP, 3 h; DMSO control wells read 100%. 590 tested, 8% active. GFP response vs DMSO, % at 10 µM;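 active = GFP response vs DMSO above about 150%, limit read from the data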;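 also: median green fluorescence per well over all gated yeast cells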
AGP1 GFP CP2: second confirmation of modulators of TOR reporter AGP1-GFP in yeast; shares compounds with LAP4 TOR yeast; S. cerevisiae AGP1-GFP strain, flow cytometry GFP, 3 h; percent response vs DMSO, % at 10 µM; 590 tested, under 10 active; AID 2643;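 active = over 150 percent of DMSO response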;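 also: median GFP channel fluorescence over all cells without mother daughter split; sample median GFP divided by mean DMSO control so 100% equals DMSO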
Yeast autofluor: counter-screen for compound autofluorescence in yeast s288c cells; AID 2757; fluorescence change (kMESF span) at 33 µM; S. cerevisiae s288c, 520 nm autofluorescence, flow cytometry, 3 h; stronger effect = higher value; zero means same as solvent-only cells; 610 tested, under 10 active; shares compounds with LAP4 TOR yeast;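 active = fluorescence span over the dose series, or activity score, above about 33, limit read from the data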
s288c autofl DR: counter-screen for autofluorescence of TOR hits in yeast s288c; shares compounds with LAP4 TOR yeast; S. cerevisiae s288c parental, compound autofluorescence, flow cytometry, 3 h; fluorescence change (span) at 33 µM; 110 tested, under 10 active;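 active = fluorescence change span, or the activity score built from it, above 25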
TORC1 bypass: compounds blocking wildtype yeast growth but not TORC1 bypass cells | shares compounds with LAP4 TOR yeast | S. cerevisiae BY4741 spot growth rating, 48-72 h; stronger effect = lower value | growth rating (0-3) at 30 µM | 120 tested, under 10 active;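 active = growth rating at most 1 for wild type yeast while the TORC1 bypass strain still grows fully, rated 3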
* = called active by the depositor; ? = inconclusive; · = no result shown.

SMILES	CIT2 TOR yeast	AGP1 TOR yeast	RPL19A TOR yeast	MEP2-GFP yeast	LAP4 TOR yeast	LAP4 cherry2	MEP2-GFP pick2	RPL19A GFP CP2	CIT2 GFP CP2	AGP1 GFP CP2	Yeast autofluor	others
COc1ccc(C(=O)NC(=S)NNC(=O)c2cccc(C)c2)cc1	97	96	107	98	111	·	·	·	·	·	·
CN(C)c1nc(C#N)nc(N(C)C)n1	101	104	100	103	100	·	·	·	·	·	·
C=CCOc1ccc(C(=O)/C=C2/C(=O)Nc3ccccc32)cc1	97	105	105	106	105	·	·	·	·	·	-0.2
O=C(CSc1ccc(F)cc1)Nc1cccc(S(=O)(=O)N2CCOCC2)c1	87	112	87	102	170*	102	98	100	107	97	·
CCOC(=O)CSC1=NC(=O)/C(=C/c2ccc(OC)cc2)S1	75	93	94	96	152*	·	·	·	·	·	2.3
CCc1noc(C)c1C(=O)Nc1cc(S(=O)(=O)N2CCOCC2)ccc1OCC(F)(F)F	107	126	112	97	122	·	·	·	·	·	·
COc1ccc(S(=O)(=O)NC(CC(C)C)C(=O)NC(C)c2cccs2)cc1 (centres undefined)	94	105	99	100	94	·	·	·	·	·	·
O=C1c2ccccc2C(=O)N1c1ccc(Cc2ccncc2)cc1	98	100	96	98	107	·	·	·	·	·	·
Cc1ccccc1OCC(=O)NNC(=S)NC(=O)c1ccco1	107	114	113	120	159*	·	·	·	·	·	0.6
O=C(c1cc(-c2ccc(Cl)cc2)n[nH]1)N1CCc2ccccc2C1	100	100	100	98	97	·	·	·	·	·	·
Oc1c(CN2CCN(c3ccccc3)CC2)cc(Br)c2cccnc12	101	91	100	116	224*	·	·	·	·	·	2.5
CCc1noc(C)c1C(=O)N(CCC(C)C)c1c(N)n(Cc2ccccc2)c(=O)[nH]c1=O	93	109	98	106	111	·	·	·	·	·	·
O=C1c2ccccc2C(=O)N1/N=C/c1ccc(O)c(O)c1	113	106	105	99	104	·	·	·	·	·	·
CCCCC(=O)NC(=S)NNC(=O)CCc1ccccc1	109	102	101	109	150*	139	105	104	123	97	0.4
CCCCOc1ccc(C(=O)N2CCN(CC(=O)Nc3ccc(C)cc3)CC2)cc1OC	89	?	87	?	83	·	·	·	·	·	·
CN1CCN(C(c2ccccn2)c2cc(Cl)c3cccnc3c2O)CC1 (centres undefined)	96	98	97	100	133	·	·	·	·	·	·
COc1ccc(S(=O)(=O)N2CCc3ccccc32)cc1C(=O)NC1(C)CCS(=O)(=O)C1 (centres undefined)	165*	125	117	172	158*	97	94	100	104	97	·
Cc1c(Br)c(=O)oc2c(Br)c(O)ccc12	101	75	106	94	94	·	·	·	·	·	·
